Here are results for five molecules from PubChem BioAssay.

The structures appear in SMILES notation. Calls of active or inactive are those of the source. Unless noted, how the calls were made is not given here.

Test [1] in a line: compounds binding Alexa647 anti-His antibody – biochemical, small-molecule microarray, 635 nm fluorescence, artefact control for SMM control protein annotation, primary screen (AID 1128).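 Further: score merges feature fluorescence with signal-to-noise for each printed compound spot.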 Particulars: higher = more signal.
In test [2] the test system is Human papillomavirus type 1a E7 protein (residues 1-88). Briefly: HPV1a E7 small-molecule binders, primary screen, biochemical, small-molecule microarray, residues 1-88, 635 nm (AID 1129). Particulars: small-molecule microarray binding, fluorescence 635 nm; higher = more signal.
Test [3] concerns the target Focal adhesion kinase 1 (Homo sapiens) (UniProt Q05397). Briefly: PTK2 protein binding on printed compound slides – biochemical, small-molecule microarray, 635/667 nm fluorescence, BSA, DTT, primary screen (AID 1130).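 Further: composite of spot emission at 667 nm and signal to noise over triplicate slides.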 Particulars: 635 nm fluorescence, higher = more signal.
The test system of test [4] is Fibrinogen (Alexa647-labelled). Briefly: Alexa647-fibrinogen binding to printed small molecules – biochemical, small-molecule microarray, 635/667 nm fluorescence, artefact control for SMM control-protein annotation, profiling panel (AID 1131).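 Further: z-score merges 667 nm fluorescence with per-spot signal-to-noise over triplicate slides.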 Particulars: fibrinogen-A647 binding fluorescence, higher = more signal.
The target in test [5] is Follistatin (Homo sapiens) (UniProt P19883). Briefly: FST protein binding to printed compounds – biochemical, small-molecule microarray, 635/667 nm fluorescence, primary screen (AID 1132). Particulars: 635 nm fluorescence, higher = more signal.
In test [6] the target is Fibroblast growth factor 2 (Homo sapiens) (UniProt P09038). Briefly: basic fibroblast growth factor binding to printed compounds – biochemical, small-molecule microarray, 635/667 nm fluorescence, primary screen (AID 1133). Particulars: FGF2, fluorescence 635/667, higher = more signal.
Test [7] in a line: JC-1 mitochondrial potential readout, lung cancer cells – cell-based, A549, JC-1 fluorescence, basal, 24 h, 100 nL, profiling panel (AID 1138).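 Further: A549 lung adenocarcinoma cells under basal conditions with no added stimulus; test concentration not given here.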 Particulars: higher = more signal.
In test [8] the test system is Lefty1. Briefly: Lefty1 protein binding to printed compounds – biochemical, small-molecule microarray, 635/667 nm fluorescence, primary screen (AID 1139). Particulars: fluorescence 635/667, higher = more signal.
Test [9] deals with wheat germ agglutinin (Triticum aestivum), Alexa647-labelled. Briefly: Alexa647-WGA lectin binding to printed small molecules – biochemical, small-molecule microarray, 635/667 nm fluorescence, artefact control for SMM control-protein annotation, profiling panel (AID 1140).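 Further: score merges 667 nm feature emission with signal to noise over triplicate slides.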 Particulars: WGA-A647 binding, 635 nm fluorescence, higher = more signal.
The target in test [10] is Luciferin 4-monooxygenase (Photinus pyralis) (UniProt P08659). Briefly: inhibition of purified Photinus pyralis luciferase – biochemical, luminescence, purified enzyme, 2006 set, primary screen (AID 1141).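 Further: cell-free assay with purified firefly luciferase at 100 ng per well in PBS; test concentration not given here.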 Particulars: purified firefly luciferase, SteadyGlo luminescence, 30 min; higher = more signal, called active from +8 up or from −8 down.
Test [11] concerns Wnt5a (protein binding on small-molecule microarray). Briefly: small molecules binding Wnt5a protein – biophysical, small-molecule microarray, 635/667 nm fluorescence, primary screen (AID 1142).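 Further: fluorescence read at 667 nm with signal to noise per printed feature.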 Particulars: 635 nm fluorescence, higher = more signal.
A short description of test [12]: ATP-based viability of Huh7 replicon cells – cell-based, CellTiter-Glo luminescence, basal, 48 h, cytotoxicity control for HCV replication inhibitor project, primary screen (AID 1143).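 Further: Huh7 hepatoma cells carrying a hepatitis C replication reporter with no stimulus; test concentration not given here.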 Particulars: higher = more signal, called active from +8 up or from −8 down.
Test [13] in a line: Pseudomonas biofilm growth suppression – PAO1 strain, BacTiter-Glo luminescence, LB-PBS, primary screen (AID 1144). Particulars: P. aeruginosa PAO1 biofilm, 12 h, higher = more signal.
Test [14] can be described thus: basal CRE-LacZ reporter activity in PC12 – cell-based, unstimulated, primary screen (AID 1145). Particulars: no forskolin, luminescence, 4.5 h, higher = more signal, called active from +8 up or from −8 down.
The nature of test [15]: forskolin-driven CRE-LacZ activity in PC12 – cell-based, CRE-LacZ reporter, forskolin-stimulated, primary screen (AID 1146).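 Further: PC12 cells with 6xCRE LacZ reporter stimulated by forskolin 10 µM; beta-galactosidase reporter signal reflecting CREB driven transcription.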 Particulars: luminescence, 4.5 h, higher = more signal, called active from +8 up or from −8 down.
In test [16] the target is Streptavidin (Streptomyces avidinii) (UniProt P22629). Briefly: compounds binding control protein streptavidin – biophysical, small-molecule microarray, 635/667 nm fluorescence, artefact control for SMM compound annotation, primary screen (AID 1147).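 Further: signal reflects streptavidin binding to arrayed compounds as a control protein.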 Particulars: higher = more signal.
Test [17] in a line: probe aInhba binding on compound microarray – biochemical, small-molecule microarray, 635/667 nm fluorescence, primary screen (AID 1148).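 Further: score merges 667nm spot fluorescence with signal-to-noise for antibody binding to printed compounds.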 Particulars: higher = more signal.
Test [18] concerns the target Torsin-1A (Homo sapiens) (UniProt O14656). Briefly: TOR1A wild-type binding on microarray – cell lysate, small-molecule microarray, lysate, 635/667 nm, primary screen (AID 1149). Particulars: COS7 hTOR1A-WT lysate, 635 nm fluorescence, higher = more signal.
Test [19] has the same target. Briefly: torsin A mutant lysate binding on microarrays – cell lysate, small-molecule microarray, COS7 lysate, 635/667 nm fluorescence, primary screen (AID 1150).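 Further: score pools 667 nm emission and signal to noise measuring lysate protein binding.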 Particulars: COS7 hTOR1A mutant lysate, 635 nm fluorescence, higher = more signal.
Test [20] relates to Sonic hedgehog protein (Shh). Briefly: Sonic hedgehog microarray binding compounds – biochemical, small-molecule microarray, 635/667 nm fluorescence, primary screen (AID 1151).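 Further: Shh protein binding to compounds spotted on small-molecule microarray slides; score combines spot fluorescence intensity with signal-to-noise across triplicate slides.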 Particulars: 635 nm fluorescence, higher = more signal.

Sequence of Streptavidin (Streptomyces avidinii) (P22629 whole entry, looked up): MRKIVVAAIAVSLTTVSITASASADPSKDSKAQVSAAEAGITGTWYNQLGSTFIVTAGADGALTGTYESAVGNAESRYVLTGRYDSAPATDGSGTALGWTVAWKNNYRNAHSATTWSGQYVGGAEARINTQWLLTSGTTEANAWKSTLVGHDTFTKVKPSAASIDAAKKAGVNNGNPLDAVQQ
Sequence of Focal adhesion kinase 1 (Homo sapiens) (Q05397 whole entry, looked up): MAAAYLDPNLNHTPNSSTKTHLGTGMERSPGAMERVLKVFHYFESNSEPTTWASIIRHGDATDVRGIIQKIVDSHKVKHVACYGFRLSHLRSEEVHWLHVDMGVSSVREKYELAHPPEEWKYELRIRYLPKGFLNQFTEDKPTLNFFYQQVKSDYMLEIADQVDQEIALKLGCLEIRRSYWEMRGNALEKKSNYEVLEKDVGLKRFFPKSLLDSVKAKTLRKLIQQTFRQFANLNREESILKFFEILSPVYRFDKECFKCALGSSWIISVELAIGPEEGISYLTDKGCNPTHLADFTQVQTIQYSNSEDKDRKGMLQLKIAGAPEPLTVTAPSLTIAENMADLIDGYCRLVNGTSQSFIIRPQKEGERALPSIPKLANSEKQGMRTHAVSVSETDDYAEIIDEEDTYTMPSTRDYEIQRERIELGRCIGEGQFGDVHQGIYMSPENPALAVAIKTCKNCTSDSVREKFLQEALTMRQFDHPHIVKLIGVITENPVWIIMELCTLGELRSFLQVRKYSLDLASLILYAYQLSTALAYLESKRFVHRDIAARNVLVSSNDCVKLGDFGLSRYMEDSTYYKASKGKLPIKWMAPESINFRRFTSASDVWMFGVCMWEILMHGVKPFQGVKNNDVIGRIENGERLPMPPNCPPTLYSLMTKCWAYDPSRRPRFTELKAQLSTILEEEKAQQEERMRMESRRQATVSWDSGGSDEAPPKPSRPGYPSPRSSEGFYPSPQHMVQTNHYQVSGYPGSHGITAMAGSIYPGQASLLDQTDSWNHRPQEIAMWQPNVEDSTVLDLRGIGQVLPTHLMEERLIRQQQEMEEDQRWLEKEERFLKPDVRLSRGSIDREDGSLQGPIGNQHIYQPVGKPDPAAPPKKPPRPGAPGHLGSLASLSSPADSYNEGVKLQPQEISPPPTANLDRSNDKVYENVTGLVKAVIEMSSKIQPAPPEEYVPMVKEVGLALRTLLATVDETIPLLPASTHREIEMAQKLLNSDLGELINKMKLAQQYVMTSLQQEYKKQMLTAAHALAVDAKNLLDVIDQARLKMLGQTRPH
Sequence of Follistatin (Homo sapiens) (P19883 whole entry, looked up): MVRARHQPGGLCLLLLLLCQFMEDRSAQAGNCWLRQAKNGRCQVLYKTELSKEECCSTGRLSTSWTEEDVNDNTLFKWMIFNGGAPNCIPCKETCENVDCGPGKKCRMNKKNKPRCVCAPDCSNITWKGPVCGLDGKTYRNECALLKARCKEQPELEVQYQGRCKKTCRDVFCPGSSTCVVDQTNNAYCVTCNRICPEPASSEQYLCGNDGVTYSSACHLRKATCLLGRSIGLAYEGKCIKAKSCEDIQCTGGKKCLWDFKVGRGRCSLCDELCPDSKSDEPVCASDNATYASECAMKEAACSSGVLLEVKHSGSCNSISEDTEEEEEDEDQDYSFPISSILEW
Sequence of Luciferin 4-monooxygenase (Photinus pyralis) (P08659 whole entry, looked up): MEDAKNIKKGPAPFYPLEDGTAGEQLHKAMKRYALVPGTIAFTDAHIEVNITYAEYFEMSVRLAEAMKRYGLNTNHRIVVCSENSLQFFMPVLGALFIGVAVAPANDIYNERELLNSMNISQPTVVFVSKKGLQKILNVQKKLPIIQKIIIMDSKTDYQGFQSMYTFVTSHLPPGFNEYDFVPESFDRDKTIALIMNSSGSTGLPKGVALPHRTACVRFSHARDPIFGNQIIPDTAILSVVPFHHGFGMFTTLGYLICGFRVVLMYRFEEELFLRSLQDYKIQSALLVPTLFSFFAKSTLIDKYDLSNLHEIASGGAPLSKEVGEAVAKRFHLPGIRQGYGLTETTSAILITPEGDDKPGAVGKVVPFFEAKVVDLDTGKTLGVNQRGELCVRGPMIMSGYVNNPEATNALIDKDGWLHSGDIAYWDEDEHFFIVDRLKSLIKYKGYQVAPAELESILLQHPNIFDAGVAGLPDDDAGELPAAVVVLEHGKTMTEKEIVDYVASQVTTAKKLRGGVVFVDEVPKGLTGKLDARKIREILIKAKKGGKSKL
Sequence of Torsin-1A (Homo sapiens) (O14656 whole entry, looked up): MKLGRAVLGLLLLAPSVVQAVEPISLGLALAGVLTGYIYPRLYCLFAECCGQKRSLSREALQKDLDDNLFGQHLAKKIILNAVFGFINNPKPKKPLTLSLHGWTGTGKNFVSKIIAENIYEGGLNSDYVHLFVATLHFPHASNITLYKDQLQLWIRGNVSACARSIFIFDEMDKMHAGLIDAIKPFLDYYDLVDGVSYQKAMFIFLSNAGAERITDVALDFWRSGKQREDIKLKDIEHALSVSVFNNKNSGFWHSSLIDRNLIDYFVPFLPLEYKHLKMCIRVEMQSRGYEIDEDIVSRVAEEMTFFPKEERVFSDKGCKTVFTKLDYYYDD
Sequence of Fibroblast growth factor 2 (Homo sapiens) (P09038 whole entry, looked up): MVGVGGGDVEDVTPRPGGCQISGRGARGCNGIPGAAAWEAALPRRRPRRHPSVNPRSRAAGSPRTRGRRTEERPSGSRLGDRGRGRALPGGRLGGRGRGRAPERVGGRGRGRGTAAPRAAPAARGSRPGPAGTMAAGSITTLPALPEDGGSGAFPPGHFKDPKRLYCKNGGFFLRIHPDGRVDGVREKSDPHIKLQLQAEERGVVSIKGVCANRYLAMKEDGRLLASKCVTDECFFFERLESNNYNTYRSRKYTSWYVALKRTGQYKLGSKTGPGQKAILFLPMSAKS

For `CO[C@H]1COC(=O)[C@@H]2CCCN2C(=O)[C@@H](C)COC(=O)CC=C[C@@H]1C`, the composite z-score is 1.42 in test [1]; -0.217 in [2]; -0.114 in test [3]; 0.112 in test [4]; 1.02 in [5]; 1.46 in test [6]. Besides, the composite z-score is 0.898 in test [8]; -0.114 in test [9]; 0.055 in [11]; 0.457 in [16]; -0.0136 in [17]; 1.24 in test [18]. For the same molecule, the results for the composite z-score in test [19] and in test [20] were 0.219 and 2.14, respectively. Further, the z-score is -0.409 in test [7]; 1.29 (inactive) in test [10]; 0.321 (inactive) in test [12]; -0.556 (inactive) in test [13]; -0.892 (inactive) in test [14]; -0.0307 (inactive) in test [15].
Regarding `CCOC(=O)C1=CC[C@H]2C(=O)N(CC)C(=O)[C@@H]12`, the composite z-score is 0.299 in test [1]; 0.775 in test [2]; -0.0436 in [3]; 0.775 in test [4]; 0.269 in test [5]; 0.218 in test [6]. For the same molecule, the composite z-score in [8] was 0.443; in test [9], 0.433; in test [11], 0.281; in test [16], 0.0789; in test [17], -0.0719; in test [18] it was 0.483. Moreover, the composite z-score is -0.552 in test [19] and 0.13 in test [20]. For the same molecule, the z-score was -1.1 in test [7]; 1.69 (inactive) in [10]; -0.0046 (inactive) in [12]; -0.929 (inactive) in [13]; -0.228 (inactive) in test [14]; 0.687 (inactive) in [15].
As for `COC(=O)CC=C[C@@H](C)[C@H](OC)c1ccccc1Br`, the composite z-score in test [1] was -0.457; in [2], 0.0434; in test [3] it was -0.0378; in [4], -0.47; in test [5], 0.209; in [6] it was 0.182. Further, the composite z-score in test [8] is 0.0835; in [9] it was -0.602; in test [11], -0.0438; in test [16], -0.112; in [17], -0.128; in [18], 0.258. The composite z-score in test [19] was found to be 0.466; in [20], 0.153. Besides, the z-score is 0.688 in test [7]; -0.384 (inactive) in test [10]; 0.266 (inactive) in test [12]; 0.189 (inactive) in [13]; -0.971 (inactive) in [14]; -0.868 (inactive) in test [15].
`CCCC[C@@H]1C[C@H]1[C@@H](NS(=O)(=O)c1cccc2cccnc12)c1ccc(-c2ccccc2)cc1`: the composite z-score in [1] is 0.983; in test [2], 1.08; in [3] it was 0.479; in test [4], -0.809; in [5], 0.0634; in [6], -1.06. The composite z-score in test [8] was -0.805; in test [9], 0.366; in [11] it was -0.0366; in test [16], 0.731; in test [17], 0.134; in [18], -0.199. The composite z-score was -0.199 in test [19] and -1.66 in test [20]. For the same molecule, the z-score in [7] was 0.164; in test [10] it was 0.633 (inactive); in [12], -0.325 (inactive); in [13], -1.02 (inactive); in [14] it was 0.204 (inactive); in test [15], 1.62 (inactive).
As for `CC(=O)OC[C@H]1O[C@H](C#CCCCc2ccccc2)C=C[C@@H]1OC(C)=O`, the composite z-score in test [1] turned out to be 0.451; in [2], 0.242; in [3], 0.126; in [4], 0.735; in test [5] it was 0.47; in [6] it was 0.83. For the same molecule, the composite z-score is 0.696 in [8]; 0.353 in test [9]; 0.18 in test [11]; -0.111 in test [16]; 0.322 in test [17]; -0.0078 in test [18]. The composite z-score was 0.0804 in [19] and 1.19 in test [20]. Besides, the z-score was -0.264 in test [7]; -1.65 (inactive) in [10]; -2.33 (inactive) in test [12]; 0.952 (inactive) in test [13]; 0.106 (inactive) in [14]; 1.28 (inactive) in [15].
